Data from PubChem BioAssay AID1004 (SRMLSC, 2008).
Active and inactive are the calls of the source.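 How the source made its calls: active means viability at 10 µM of 29.74% or lower, 3 SD below the compound median; inactive means the rest.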

Experiment: viability of HCT116 lacking mutant beta-catenin – cell-based, DP diverse set, validation, pilot screen (AID 1004)
Details: HCT116 (mutant beta-catenin deleted) viability, CellTiter-Glo, 60 h; at 10 µM; hits give low values
For `O=C(O)c1cc(=O)c2c(OCC(O)COc3cccc4oc(C(=O)O)cc(=O)c34)cccc2o1`, the viability was 100% (inactive).
For `COc1ccc2cc([C@H](C)C(=O)O)ccc2c1`, the viability was 96.8% (inactive).
In the case of `CC(C)=CCC[C@](C)(O[C@@H]1O[C@H](CO)[C@@H](O)[C@H](O)[C@H]1O)[C@H]1CC[C@]2(C)[C@@H]1[C@H](O)C[C@@H]1[C@@]3(C)CC[C@H](O[C@@H]4O[C@H](CO)[C@@H](O)[C@H](O)[C@H]4O[C@@H]4O[C@H](CO)[C@@H](O)[C@H](O)[C@H]4O)C(C)(C)[C@@H]3[C@@H](O)C[C@]12C`, the viability is reported as 93.8% (inactive).
For `C[C@H]1c2cccc(O)c2C(O)=C2C(=O)[C@]3(O)C(O)=C(C(N)=O)C(=O)[C@@H](N(C)C)[C@@H]3[C@@H](O)[C@@H]21`, the viability was 107% (inactive).
For `COc1ccc(-c2cc(C(=O)O)no2)cc1`, the viability was 99.2% (inactive).
With `O=c1c(O)c(-c2ccc(O)c(O)c2)oc2cc(O)cc(O)c12` the viability was 93% (inactive).
In the case of `CCC(C)C(O)C(C)C(=O)C(C)/C=C(\C)CC(C)C1OC(=O)C1CC` (stereo unspecified), the viability is reported as 107% (inactive).
For `COc1ccc(Cl)cc1C(=O)NCCc1ccc(S(=O)(=O)NC(=O)NC2CCCCC2)cc1`, the viability was 97% (inactive).
For `CCCCCCCCCCCCCCCC(=O)OCC(O)C1OC(=O)C(O)=C1O` (stereo unspecified), the viability was 100% (inactive).
In the case of `O=C(c1ccc(F)cc1)C1CCN(CCn2c(=O)[nH]c3ccccc3c2=O)CC1`, the viability is reported as 104% (inactive).
In the case of `CC1(C)OC2CC(=O)OCC23C1CC(=O)C1(C)C3CC[C@@]2(C)[C@H](c3ccoc3)OC(=O)C3OC312` (stereo partly specified), the viability is reported as 93% (inactive).
